The structures appear in SMILES notation. Compounds without any hit were thinned out: in the full panel of roughly 83,000, 20% have a hit.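 96-well plates, one dose, 48 hours. Percent growth reported; active if below 10.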 Unmarked numbers belong to inactive results. Calls of active or inactive are those of the source.

The test system of the test is NCI/ADR-RES ovarian. Kind of test: NCI-60 one-dose screen, 48 h (100 = growth as untreated, 0 = no growth, -100 = all killed). The conditions noted are these: 10 µM unless noted. On the procedure:
Growth inhibition of the NCI/ADR-RES human […] tumor cell line is measured as a screen for anti-cancer activity. Cells are grown in 96 well plates and exposed to the test compound for 48 hours. Compounds are tested at a single concentration, which is 10^-5 M for most compounds. The reported endpoint is percent growth (GI% or GIPRCNT), where numbers from 0 - 100% represent growth inhibition, and numbers from -100% - 0 represent cell death. For example, a value of 40 represents 60% growth inhibition. A value of 0 means no net growth occurred over the course of the experiment. A value of -40 indicates 40% of cells at the beginning of the experiment died by the end of the experiment. A value of -100 means all cells are dead at the end of the experiment.
NCI-60 Human Tumor Cell Lines Screen was performed using the standard one-dose NCI protocol, which is described in more detail at https://dtp.cancer.gov/discovery_development/nci-60/default.htm.
Compounds with GIPRCNT values below 10 were considered active. Activity score was based on GIPRCNT using the following formula: […]
Score is 0 for GIPRCNT values of 100 or above, 50 for GIPRCNT values of 0, and 100 for GIPRCNT values of -100.
For `COC(=O)c1ccc2cc(OC)c(OC)cc2c1`, the growth was 107%.
As for `CCOC(=O)c1c(NC(=O)c2ccccc2)sc2c3c(ccc12)OCN(C)C3`, the growth was 5.26% (active).
With `CC[C@H](Nc1nc(N)nc(C)c1C#N)c1nc2cccc(CN(C)c3ncc(C(=O)NO)cn3)c2c(=O)n1-c1ccccc1`, the growth is 73.3%.
For `COC1C(O)CC(OC2CC(OC3CC(O[C@@H]4C(=O)c5c(cc6cc(OC7CC(OC8CC(O)C(O)C(C)O8)C(O)C(C)O7)c(C)c(O)c6c5O)CC4[C@H](OC)C(=O)C(C)=O)OC(C)C3O)OC(C)C2O)OC1C` (stereo not given in full), the growth was 18.8%.
For `Cc1ccc(OCCOCCOCCOc2ccc(C)n(O)c2=S)c(=S)n1O` the value was 16.4%; for `COc1cc2ncnc(Nc3ccc(S(=O)(=O)Nc4nccs4)cc3)c2cc1OCCCN1CCCC1`, 108%.
For `CCCOC(=O)Nc1nc2ccc(SCC)cc2s1` the value was 50.5%; for `CC1(/C=C/c2ccc(-c3ccccc3)cc2)CCn2cnc3ncnc(c32)N1O` (stereo not given), 3.15% (active).
For `Nc1nc2ccccc2c2c(=O)c3cc(Cl)ccc3sc12` the value was 108%.
In the case of `Cc1cn(C)cn1`, the growth was 109%.
In the case of `CC(C)Cc1nc(Nc2ccccc2)[nH]c(=O)c1C#N`, the growth was 62.9%.
As for `COC12C=C/C(=C(/C(=O)OCCSc3ccnn3C)C(=O)CCCCCCCCC3(OC)C=C/C(=C(/C(=O)OCCSc4ccnn4C)C(=O)CCCCCCCC1)O3)O2`, the figure is 25.2%.
As for `C=C1C(=O)O[C@H]2[C@H]1CC/C(COC(=O)/C=C\C(=O)NCc1ccc(Cn3c(=O)sn(CCCCl)c3=O)cc1)=C\CC[C@@]1(C)O[C@@H]21`, the figure is 93.7%.
Regarding `O=C(/C=C/C12c3ccccc3C(c3ccccc31)C1C(=O)NC(=O)C12)c1ccco1` (stereo not given), the growth was 42.3%.
`Cc1cc(C(=O)CCCC(=O)c2cc(C)c(O)c(C)c2)cc(C)c1O`: the growth was 98%.
For `Nc1c(C(=O)Nc2cccc3ncccc23)sc2nc3c(cc12)CN(Cc1ccccc1)CC3` the value was 87.9%; for `COc1ccc2c(c1)C(C)Cc1c(ncnc1-n1cnc3cc(C)ccc31)N2C` (stereo not given), 6.69% (active).
Regarding `CCOC(=O)C/C(=N\Nc1cc(=O)[nH]c2ccc(OC)cc12)C(=O)OCC`, the growth is 103%.
As for `O=C1Nc2ccc(Cl)cc2/C1=C/c1ccc[nH]1`, the figure is 112%.
As for `CCCCCc1ccc(S(=O)(=O)Nc2ccc3nc(N)oc3c2)cc1`, the figure is 53%.
As for `CCN(CC)CCCNc1cc(OC)c(OC)c2cccnc12`, the figure is 76.6%; as for `CC(=O)c1sc(-c2ccc(F)cc2)cc1O`, 106%.
Turning to `CCOC(=O)CC1CSC(N/N=C/c2ccc(F)c(Br)c2)=N1` (stereo not given), the growth was 103%.
For `COC1C(O)CC(OC2CC(OC3CC(O[C@@H]4C(=O)c5c(cc6cc(OC7CC(OC8CC(O)C(O)C(C)O8)C(O)C(C)O7)c(C)c(O)c6c5O)CC4[C@H](OC)[C@@H](O)C(C)=O)OC(C)C3O)OC(C)C2O)OC1C` (stereo not given in full) the value was 68.8%; for `O=C(OCc1ccc2c(Cl)cc(Cl)c(O)c2n1)N1CCN(C(=O)c2cc3ccccc3[nH]2)CC1`, 7.03% (active).
Regarding `COc1ccc2[nH]cc(-c3nonc3-c3c[nH]c4ccc(Br)cc34)c2c1`, the growth was 39.9%.
Consider `CCOc1ncc([N+](=O)[O-])c(OCC)n1`, for which the growth is 99.5%.
For the compound `CC(C)C1C2=C(NCCN1C(=O)c1ccncc1)C(C)(C)N(Cc1ccccc1)C2=O` (stereo not given), the growth is 99.4%.
For `Cc1ccc(S(=O)(=O)c2nc(-c3ccccc3)oc2SCC(N)=O)cc1` the value was 99.5%.
For `Fc1cc2[nH]ncc2c2c3c(c(-c4cn[nH]c4C(F)(F)F)nc12)CCCC3` the value was 45.6%.
For `COc1ccc(/C=C2\c3cc(OC)c(OC)c(OC)c3CC[C@@H]2O)cc1F` the value was 8.8% (active).
Take `Cc1ccc(C2CC(c3cccc(Nc4ccncc4)c3)=Nc3c(N)nc(N)nc3N2)cc1` (stereo not given): the growth was 101%.
For `COCCn1cc(-c2csc(-c3c[nH]c4ccccc34)n2)c2cccnc21` the value was 12.7%.
In the case of `COc1ccc(C(=O)Nc2ncc(Cc3ccc(Cl)cc3)s2)cc1`, the growth was 9.45% (active).
As for `C/C(=N\Nc1ccccc1)c1ccc(NC2=CC(=O)c3ccccc3C2=O)cc1`, the figure is 54%; as for `COCCn1cc(-c2nc(-c3cn(CCOC)c4ncccc34)cs2)c2cc(F)ccc21`, 63.8%; as for `O=C(Nc1nc(Cl)nc(Nc2ccc(N3CCOCC3=O)cc2)n1)c1ccc(Cl)s1`, 99%.
As for `CC1(C)N=C(N)N=C(N)N1c1cc(Cl)ccc1Cl`, the growth was 67.8%.
In the case of `O=C(Nc1ccc(Oc2cccc(Cl)c2)c(Cl)c1)c1cccnn1`, the growth was 85%.
As for `CCN1CCN(CCNc2nccc(-c3c(-c4ccc(F)c(O)c4)nc4occn34)n2)S1(=O)=O`, the figure is 12.3%.

The values above are taken from PubChem BioAssay (NCI).
